{"source": "PubChem BioAssay (NCATS)", "note": "Records with an inconclusive call do not appear. A number with no mark means an inactive call. Calls of active or inactive are those of the source. Calls come from the whole dose curve; as a rule, active = well fitted inhibition curve with a large enough effect; inconclusive = small, poorly fitted or top-dose-only effect; inactive = flat fitted curve, though single readings scatter. % is set by controls: 0 for no effect and ±100 for the full control effect; potency is the fitted concentration of half-maximal effect.", "data": [{"system": "KB-3-1", "assay": "Cytotoxic Profiling of Annotated Libraries Using Quantitative High-Throughput Screening (AID 1296008); note: nearly all actives have a fitted effect of over 60% in size", "settings": "Five cell lines viability, CellTiter-Glo ATP luminescence, 48-72 h; max response: stronger effect = lower value", "method_in_brief": "(§1)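 Cells exposed to compounds for 48 or 72 hr at 37 degrees Celsius. Viability read as ATP-coupled luminescence with CellTiter-Glo after 10 min at room temperature.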", "units": {"max response": "%"}, "values": [{"smiles": "C=C(C)[C@@H]1CC=C(COC(=O)NC(=O)c2ncn3c(=O)n(C)nnc23)CC1", "max response": 2.36}, {"smiles": "CCCOc1ccc2nc(NC(=O)OC)sc2c1", "Potency": "10.3 µM (active)"}, {"smiles": "C=C1C(=O)O[C@H]2CC(=C)[C@H]3CC[C@@](C)(O)[C@@H]3CC12", "note": "(stereo not given in full)", "max response": -21.5}, {"smiles": "CCNC(=O)C#Cc1ccc2c(C(=Nc3ccc(CN(C)C)cc3)c3ccccc3)c(O)[nH]c2c1", "Potency": "0.0282 µM (active)"}, {"smiles": "CC1(C)CN(C(=O)c2ccc(-c3cccc4nc(NC(=O)C5CC5)nn34)cc2)C1", "outcome": "inactive"}, {"smiles": "COc1cc(CCO)ccc1O[C@@H]1O[C@H](CO)[C@@H](O)[C@H](O)[C@H]1O", "max response": 7.87}, {"smiles": "CC(C)c1cccc(C(C)C)c1NC(=O)Nc1ccc(Sc2ccc([N+](=O)[O-])cc2)cc1", "Potency": "10.3 µM (active)"}, {"smiles": "O=C(Nc1ccnc(NC(=O)C2CC2)c1)c1c(Cl)cccc1Cl", "Potency": "20.6 µM (active)"}, {"smiles": "Oc1cccc(-c2c3nc(c(-c4cccc(O)c4)c4ccc([nH]4)c(-c4cccc(O)c4)c4nc(c(-c5cccc(O)c5)c5ccc2[nH]5)CC4)C=C3)c1", "Potency": "16.4 µM (active)"}, {"smiles": "FC(F)(F)c1ccccc1-c1cc(C(F)(F)F)c2nc(C3=NOC4(CCCCC4)C3)[nH]c2c1", "max response": -18.9}, {"smiles": "C=C1CC[C@@H]2[C@](C)(CO)[C@H](O)CC[C@@]2(C)[C@@H]1CC(=O)C1=CCOC1=O", "max response": -15.5}, {"smiles": "CCC(C)(OC(C)=O)C(=O)O[C@H]1[C@H](OC(C)=O)[C@]2(CO)[C@H](O)[C@H](O)[C@]3(C)C(=CCC4[C@@]5(C)CC[C@H](O[C@@H]6O[C@H](C(=O)O)[C@@H](O)[C@H](O[C@@H]7OC[C@H](O)[C@H](O[C@@H]8OC[C@H](O)[C@H](O)[C@H]8O)[C@H]7O)[C@H]6O[C@@H]6O[C@H](CO)[C@@H](O)[C@H](O)[C@H]6O)C(C)(C)C5CC[C@]43C)[C@@H]2CC1(C)C", "note": "(stereo not given in full)", "max response": -16.4}, {"smiles": "CC(NC(=O)Cc1cc(F)cc(F)c1)C(=O)NC1C(=O)N(C)c2ccccc2-c2ccccc21", "note": "(stereo not given)", "Potency": "16.4 µM (active)"}, {"smiles": "COc1cc2ncnc(Oc3ccc(CC(=O)Nc4cnn(C(C)C)c4)cc3)c2cc1OC", "max response": 0.878}, {"smiles": "C=C1C(=O)O[C@@H]2[C@H]3C(C)=CC(=O)C3=C(C)[C@@H](OC(=O)/C(C)=C\\C)[C@H](O)[C@@H]12", "max response": 5.28}, {"smiles": "CC(C)(C)[C@H](NC(=O)c1ccc(N)c(Cl)c1)C(=O)N1CCC[C@H]1C(=O)N[C@H](C#N)CC(=O)O", "max response": 5.39}, {"smiles": "COCc1c(Cl)ccc2c1CC[C@H]2c1ncc[nH]1", "max response": -11.1}, {"smiles": "O=c1cc(N2CCOCC2)nc2c3ccccc3ccn12", "max response": -19.2}, {"smiles": "CCOC(=O)c1csc(Nc2ccc(Cl)cc2)n1", "max response": -19}, {"smiles": "CC(O)(C(=O)O)C1CCC2(C)C1CCC1(C)C2CCC2C3(C)CCC(O)C(C)(COC4OC(CO)C(O)C(O)C4O)C3CCC21C", "note": "(stereo not given)", "max response": 1.95}, {"smiles": "CCN(CC)C(=O)c1ccc(Nc2nc(OCC3CCCCC3)c3[nH]cnc3n2)cc1", "Potency": "14.6 µM (active)"}, {"smiles": "CC(CCC1(O)OC2CC3C4CC=C5CC(O[C@@H]6O[C@H](CO)[C@@H](O[C@@H]7O[C@@H](C)[C@H](O)[C@@H](O)[C@H]7O)[C@H](O)[C@H]6O[C@@H]6O[C@@H](C)[C@H](O)[C@@H](O)[C@H]6O)CCC5(C)C4CCC3(C)C2C1C)CO[C@@H]1O[C@H](CO)[C@@H](O)[C@H](O)[C@H]1O", "note": "(stereo not given in full)", "max response": 6.64}, {"smiles": "Cc1ccc(-c2ncccn2)c(C(=O)N2C[C@H](COc3ccc(F)cn3)CC[C@H]2C)c1", "max response": 1.72}, {"smiles": "CC(=O)O[C@H]1CC(C)(C)CC2[C@]13CO[C@@]21CCC2[C@@]4(C)CC[C@H](O[C@@H]5OC[C@H](O[C@@H]6O[C@H](CO)[C@@H](O)[C@H](O)[C@H]6O[C@@H]6OC[C@@H](O)[C@H](O)[C@H]6O)[C@H](O)[C@H]5O[C@@H]5O[C@H](CO)[C@@H](O)[C@H](O)[C@H]5O)[C@@](C)(CO)C4CC[C@@]2(C)[C@]1(C)C[C@H]3O", "note": "(stereo not given in full)", "max response": 4.15}, {"smiles": "CN(C)CCN(Cc1ccc(-c2ccc(CNCCc3ccccc3)cc2)cc1)C(=O)CCC1CCCC1", "Potency": "4.61 µM (active)"}, {"smiles": "CCC(C)C(=O)OC1C(C)C2(O)C(C=C(CO)CC3(O)C(=O)C(C)=CC32)C2C(C)(C)C12OC(=O)C(C)C", "note": "(stereo not given)", "max response": 7.48}, {"smiles": "CC(C)NC(=O)N1CC[C@H](N=C2Nc3cc(F)ccc3N(CC(F)F)c3ccc(Cl)cc32)C1", "max response": -1.78}, {"smiles": "O=C(Nc1nnc(-c2ccc3c(c2)OCCO3)o1)C1CCCCC1", "max response": 6.45}, {"smiles": "Cc1cc2ncc(C(=O)NCC(C)(C)NCC(=O)N3CCC[C@H]3C#N)cn2n1", "max response": 3.28}]}, {"system": "NIH3T3", "assay": "Cytotoxic Profiling of Annotated Libraries Using Quantitative High-Throughput Screening (AID 1296008)", "settings": "Five cell lines viability, CellTiter-Glo ATP luminescence, 48-72 h; max response: stronger effect = lower value", "method_in_brief": "as §1", "units": {"max response": "%"}, "values": [{"smiles": "N#Cc1ccc(COc2ccc(-c3cccc4nc(NC(=O)C5CC5)nn34)cc2)cn1", "Potency": "20.6 µM (active)"}, {"smiles": "C=C(C)[C@@H]1CC=C(COC(=O)NC(=O)c2ncn3c(=O)n(C)nnc23)CC1", "Potency": "18.4 µM (active)"}, {"smiles": "CCNC(=O)C#Cc1ccc2c(C(=Nc3ccc(CN(C)C)cc3)c3ccccc3)c(O)[nH]c2c1", "Potency": "0.709 µM (active)"}, {"smiles": "COc1cc(CCO)ccc1O[C@@H]1O[C@H](CO)[C@@H](O)[C@H](O)[C@H]1O", "max response": -23.9}, {"smiles": "O=C(Nc1ccnc(NC(=O)C2CC2)c1)c1c(Cl)cccc1Cl", "Potency": "6.51 µM (active)"}, {"smiles": "COc1cc2ncnc(Oc3ccc(CC(=O)Nc4cnn(C(C)C)c4)cc3)c2cc1OC", "Potency": "23.1 µM (active)"}, {"smiles": "O=c1cc(N2CCOCC2)nc2c3ccccc3ccn12", "max response": -3.69}, {"smiles": "CC(O)(C(=O)O)C1CCC2(C)C1CCC1(C)C2CCC2C3(C)CCC(O)C(C)(COC4OC(CO)C(O)C(O)C4O)C3CCC21C", "note": "(stereo not given)", "max response": -2.95}, {"smiles": "CCN(CC)C(=O)c1ccc(Nc2nc(OCC3CCCCC3)c3[nH]cnc3n2)cc1", "Potency": "10.3 µM (active)"}, {"smiles": "CN(C)CCN(Cc1ccc(-c2ccc(CNCCc3ccccc3)cc2)cc1)C(=O)CCC1CCCC1", "Potency": "4.11 µM (active)"}, {"smiles": "CCC(C)C(=O)OC1C(C)C2(O)C(C=C(CO)CC3(O)C(=O)C(C)=CC32)C2C(C)(C)C12OC(=O)C(C)C", "note": "(stereo not given)", "max response": -1.26}]}]}
